In PubChem BioAssay (NCATS):
Values joined by “and” are separate entries in the source; they are usually repeats but may differ in a detail not shown here. Equal entries are not always repeated. Inconclusive results are not listed. A structure can be active in one record and inactive in another. Active and inactive are the calls of the source. Unless noted, calls follow the shape of the full dose curve.

Key:
[1] = biological target: Glucocorticoid receptor (Homo sapiens) (UniProt P04150); assay: qHTS assay for small molecule antagonists of glucocorticoid receptor signaling (AID 588533; active = well fitted inhibition curve with a large enough effect in the signal ratio, with a control signal flat, not every such curve was filed as active; the % refers to the signal ratio;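 also: cells stimulated with 2 nM dexamethasone as agonist; % is scaled to controls: 0 for no effect and ±100 for the full control effect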)
In short: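 Antagonist-mode qHTS: compound titrations added to GRE-bla HeLa cells, then dexamethasone 2 nM final; 18 h, 37 C. CCF4 FRET fluorescence normalized to dexamethasone and DMSO; IC50 from Hill fit.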

[2] = biological target: Peroxisome proliferator-activated receptor delta (Homo sapiens) (UniProt Q03181); assay: qHTS assay for small molecule agonists of peroxisome proliferator-activated receptor delta signaling (AID 588534);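 also: 0% = DMSO basal wells and 100% = positive control agonist at 10 µM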
In short: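 EC50 and efficacy values derive from Hill fits of a concentration series in a beta-lactamase reporter cell assay. Exposure is 18 hrs at 37 C, with CCF4 fluorescence as the readout.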

[3] = qHTS assay for small molecule antagonists of peroxisome proliferator-activated receptor delta signaling (AID 588535; active = well fitted inhibition curve with a large enough effect in the signal ratio, with a control signal flat, not every such curve was filed as active; the % refers to the signal ratio;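 as to max response: cells co-treated with a PPAR-delta agonist as stimulator during compound exposure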); details: HEK293T PPARd-UAS-bla, beta-lactamase FRET ratio, 18 h; 460 nm channel
In short: (§1)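 Compounds tested in titration on PPAR-delta-UAS-bla HEK293T cells grown in charcoal/dextran-stripped serum (2%); beta-lactamase activity read via CCF4 emission at 460 and 530 nm.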

[4] = biological target: Peroxisome proliferator-activated receptor delta (Homo sapiens) (UniProt Q03181); assay: as above
In short: as §1

[5] = biological target: Peroxisome proliferator-activated receptor gamma (Homo sapiens) (UniProt P37231); assay: qHTS assay for small molecule agonists of peroxisome proliferator-activated receptor gamma signaling (AID 588536; active = well fitted curve in the direction sought with a large enough effect in the signal ratio, with a control signal flat, not every such curve was filed as active; the % refers to the signal ratio;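 also: 0% = DMSO basal wells and 100% = rosiglitazone at 2 µM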)
In short: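 Compound treatment: 16 h, 37 C, HEK293 GeneBLAzer cells. Detection: CCF4, 2 h RT. Values: Hill-fit EC50, efficacy as % of 2 uM rosiglitazone.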

[6] = biological target: Vitamin D3 receptor (Homo sapiens) (UniProt P11473); assay: qHTS assay for small molecule antagonists of vitamin D receptor signaling (AID 588541);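 also: receptor activated by calcitriol during compound treatment; series mostly up to about 77 µM; % is scaled to controls: 0 for no effect and ±100 for the full control effect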
In short: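 VDR-UAS-bla HEK293T cells (2000/well, 2% charcoal-stripped FBS) were treated with titrated compounds plus 1-alpha,25-dihydroxyvitamin D3 (50 nM or 3 nM final) for 16 h at 37 C. CCF4 beta-lactamase fluorescence was read; Hill fits gave IC50.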

[7] = biological target: Vitamin D3 receptor (Homo sapiens) (UniProt P11473); assay: qHTS assay for small molecule agonists of vitamin D receptor signaling (AID 588543);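 also: 0% = DMSO basal and 100% = reference agonist control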
In short: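 VDR-UAS-bla HEK293T cells, 2000/well, 2% charcoal-stripped FBS; compound titration 16 h at 37 C; CCF4 beta-lactamase ratio read. Normalized to 50 nM 1-alpha,25-dihydroxyvitamin D3 (100%) and DMSO; Hill fit gives EC50, efficacy.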

[8] = qHTS assay for small molecule agonists of retinoid X receptor alpha signaling (AID 588544); details: HEK293T RXRa-UAS-bla, beta-lactamase reporter, 18 h; 530 nm emission;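 as to activation: 0% = DMSO basal wells and 100% = reference agonist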
[9] = biological target: Retinoic acid receptor RXR-alpha (Homo sapiens) (UniProt P19793); assay: as above
[10] = qHTS assay for small molecule antagonists of retinoid X receptor alpha signaling (AID 588546; active = well fitted inhibition curve with a large enough effect in the signal ratio, with a control signal flat, not every such curve was filed as active; the % refers to the signal ratio;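 also: cells stimulated with 9-cis-retinoic acid as agonist; % is scaled to controls: 0 for no effect and ±100 for the full control effect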); details: HEK293T RXRa-UAS-bla, beta-lactamase ratio, antagonist mode; measured here: W530 green channel, cytotoxicity proxy
In short: (§2)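 Beta-lactamase reporter inhibition, read as CCF4 fluorescence ratio (ex 405, em 460/530 nm) after 2 h at RT. HEK293T UAS-bla cells, 2500/well, were stimulated with 9-cis-RA at 500 or 100 nM final alongside test compound for 18 h at 37 C.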

[11] = biological target: Retinoic acid receptor RXR-alpha (Homo sapiens) (UniProt P19793); assay: as above; details: HEK293T RXRa-UAS-bla, beta-lactamase ratio, antagonist mode
In short: as §2

[12] = biological target: Thyroid hormone receptor beta (Homo sapiens) (UniProt P10828); assay: qHTS assay for small molecule antagonists of thyroid hormone receptor beta signaling (AID 588547; active = well fitted inhibition curve with a large enough effect in the signal ratio, with a control signal flat, not every such curve was filed as active; the % refers to the signal ratio;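 also: cells stimulated with 0.4 nM T3 agonist during compound exposure; series mostly up to about 77 µM; % is scaled to controls: 0 for no effect and ±100 for the full control effect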); details: TR-UAS-bla HEK293, beta-lactamase ratio, antagonist mode, 18 h
In short: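 TR-UAS-bla GripTite HEK293 cells in 2% charcoal/dextran FBS medium were preincubated 4 h at 37 C, given compound (0.59 nM to 92 uM) plus 0.4 nM T3 (final) for 18 h, then CCF4 for 2 h at RT; Hill fit gave IC50.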

[13] = qHTS assay for small molecule activators of the p53 signaling pathway (AID 651743; active = well fitted activation curve with a large enough effect in the signal ratio, not every such curve was filed as active; the % refers to the signal ratio; also: series mostly up to about 92 µM; % of control where 0% means no effect); details: HCT-116 p53RE-bla, beta-lactamase FRET ratio, 16 h; activation: stronger effect = higher value
In short: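 Here HCT-116 cells with an integrated p53-responsive beta-lactamase gene were incubated with compounds (16 hours, 37 C) after a 5-hour plating period; beta-lactamase activity was detected as fluorescence intensity via B/G FRET substrate.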

[14] = qHTS assay for small molecule activators of the nuclear factor-kappa B (NF-kB) signaling pathway (AID 651749; active = well fitted activation curve with a large enough effect in the signal ratio; the % refers to the signal ratio; also: series mostly up to about 77 µM; % of control where 0% means no effect); details: NF-kB-bla ME-180 cells, beta-lactamase FRET ratio, 16 h; activation: stronger effect = higher value
In short: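 Beta-lactamase reporter expression, controlled by NF-kB response elements in ME-180 cells, was quantified fluorometrically via FRET disruption; cells at 2,000/well had been incubated with 23 nL test compound for 16 hr.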

[15] = qHTS assay for environmental chemicals that activate the Aryl hydrocarbon Receptor (AhR) signaling pathway (AID 651777; active = well fitted curve in the direction sought with a large enough effect; an effect the other way counts as inactive or inconclusive; also: % of control where 0% means no effect; nearly all actives have a fitted effect of over 15% in size); details: 1A2-DRE human hepatoma cells, luciferase, 24 h; activation: stronger effect = higher value
In short: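 Luminescence read-out: One-Glo added for 30 min at RT after 24 hr compound treatment (37 C, 5% CO2) of human hepatoma cells expressing a DRE/CYP1A2 promoter–luciferase reporter; increased signal indicates AhR activation.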

[16] = biological target: Peroxisome proliferator-activated receptor alpha (Homo sapiens) (UniProt Q07869); assay: qHTS assay for small molecule agonists of the peroxisome proliferator-activated receptor alpha (PPARalpha) signaling pathway (AID 651778; active = well fitted curve in the direction sought with a large enough effect; an effect the other way counts as inactive or inconclusive; also: potency is read from the fitted curve at half-maximal effect; as to max response: % of control where 0% means no effect); details: PathHunter PPARalpha complementation, chemiluminescence, 6 h; max response: stronger effect = higher value
In short: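 Cells plated at 2,000/well and held overnight at 37 C, 5% CO2, then compound added by pin tool for 6 hr; after PathHunter detection reagent and 60 min at room temperature, chemiluminescence from enzyme complementation was read.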

[17] = qHTS assay for small molecule agonists of the antioxidant response element (ARE) signaling pathway measured by Nrf2-dependant transcriptional activity (AID 720636; active = well fitted curve in the direction sought with a large enough effect in the repeat runs; an effect the other way counts as inactive or inconclusive; also: potency is read from the fitted curve at half-maximal effect; as to activation: % of control where 0% means no effect)
In short: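 HepG2 ARE-luc reporter line, 1% dialyzed FBS; 6 hr attachment at 37 C, compound pinned in, 16 hr at 37 C/5% CO2; ONE-Glo, 30 min RT, luminescence read.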

[18] = qHTS assay for small molecule agonists of the antioxidant response element (ARE) signaling pathway measured by Nrf2-dependant transcriptional activity - cell viability counter screen (AID 720653; active = well fitted curve in the direction sought with a large enough effect in the repeat runs; an effect the other way counts as inactive or inconclusive; also: % is scaled to controls: 0 for no effect and ±100 for the full control effect); details: ARE-bla HepG2 viability, CellTiter-Glo ATP luminescence, 16 h; max response: stronger effect = lower value
In short: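 ARE-bla HepG2 cells (2,000/well) rested 5 hrs at 37C/5% CO2, then exposed to compounds in DMSO for 16 hrs. Viability was read in the same wells as intracellular ATP by luminescence, 30 min at room temperature after reagent addition.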

[19] = qHTS assay for cell viability of HEK293 cells (AID 743288; active = well fitted curve in the direction sought with a large enough effect; an effect the other way counts as inactive or inconclusive; also: % is scaled to controls: 0 for no effect and ±100 for the full control effect; nearly all actives have a fitted effect of over 50% in size); details: ATP luminescence (CellTiter-Glo), 18 h; max response: stronger effect = lower value
In short: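 Steps: plate 2,000 parental HEK293 cells per well; incubate ≥5 h, 37 C; add compounds in DMSO; incubate 18 h, 37 C; add CellTiter-Glo; wait 30 min at room temperature; read luminescence.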

[20] = qHTS assay for cell viability of the p53RE-bla HCT-116 cell line (AID 743292; active = well fitted curve in the direction sought with a large enough effect; an effect the other way counts as inactive or inconclusive; also: % is scaled to controls: 0 for no effect and ±100 for the full control effect; nearly all actives have a fitted effect of over 55% in size)
In short: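 Luminescent ATP quantitation (CellTiter-Glo) served as the viability read-out; reagent was added after 16 h compound exposure at 37 C and read after 30 min at room temperature. Cells: p53RE-bla HCT-116, 4,000 per well.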

[21] = biological target: Nuclear receptor subfamily 1 group I member 2 (Rattus norvegicus) (UniProt Q9R1A7); assay: qHTS assay for small molecule activators of the rat pregnane X receptor (rPXR) signaling pathway (AID 651751; call rule not given here; also: 0% is about no effect); details: rPXR reporter cells, luciferase (One-Glo), 24 h
[22] = qHTS assay for small molecule activators of the human pregnane X receptor (PXR) signaling pathway (AID 720659; call rule not given here; also: 0% is about no effect)
[23] = biological target: Glucocorticoid receptor (Homo sapiens) (UniProt P04150); assay: qHTS assay for small molecule agonists of glucocorticoid receptor signaling (AID 588532; active = well fitted curve in the direction sought with a large enough effect in the signal ratio, with a control signal flat; the % refers to the signal ratio;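 also: 100% = dexamethasone at 0.1 µM and 0% = DMSO only wells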); details: HeLa MMTV-bla, beta-lactamase ratio, agonist, 18 h; activation: stronger effect = higher value, percent of dexamethasone control, DMSO zero
In short: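 Stimulation of a glucocorticoid response element-driven beta-lactamase gene was measured in HeLa cells. Responses were scaled between DMSO basal and 0.1 uM dexamethasone, then fitted for half-maximal stimulation.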

[24] = biological target: Thyroid hormone receptor beta (Homo sapiens) (UniProt P10828); assay: qHTS assay for small molecule agonists of thyroid hormone receptor beta signaling (AID 588545);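 also: 0% = DMSO only and 100% = 10 nM T3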
In short: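 TR-UAS-bla-GripTite HEK 293 cells in medium with 2% charcoal/dextran FBS, 0.1 mM NEAA and 1 mM sodium pyruvate were treated with titrated compounds for 18 hrs at 37 C. Beta-lactamase reporter was read with CCF4 dye (ex 405, em 460/530 nm); EC50 from Hill fits.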

[25] = qHTS assay for small molecule agonists of the antioxidant response element (ARE) signaling pathway (AID 651741; active = well fitted activation curve with a large enough effect in the signal ratio; the % refers to the signal ratio; also: potency is read from the fitted curve at half-maximal effect)
In short: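 Beta-lactamase reporter expression driven by the antioxidant response element in HepG2 cells was detected by fluorescence with LiveBLAzer B/G FRET substrate (2 h, room temperature) following 16 h compound treatment at 37 C.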

[26] = biological target: Peroxisome proliferator-activated receptor gamma (Homo sapiens) (UniProt P37231); assay: qHTS assay for small molecule antagonists of peroxisome proliferator-activated receptor gamma signaling (AID 588537; active = well fitted inhibition curve with a large enough effect in the signal ratio, with a control signal flat, not every such curve was filed as active; the % refers to the signal ratio;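 also: reporter cells co-stimulated with 50 nM rosiglitazone agonist during compound treatment; % of control where 0% means no effect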)
In short: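 HEK293 cells, PPAR-gamma-UAS-bla, 3000/well. Pre-incubation 6-6.5 h, 37 C. Compound titration with rosiglitazone 50 nM final, 16 h. CCF4 dye, 2 h RT, dual-emission fluorescence.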

Sequence of Nuclear receptor subfamily 1 group I member 2 (Rattus norvegicus) (Q9R1A7 whole entry, looked up): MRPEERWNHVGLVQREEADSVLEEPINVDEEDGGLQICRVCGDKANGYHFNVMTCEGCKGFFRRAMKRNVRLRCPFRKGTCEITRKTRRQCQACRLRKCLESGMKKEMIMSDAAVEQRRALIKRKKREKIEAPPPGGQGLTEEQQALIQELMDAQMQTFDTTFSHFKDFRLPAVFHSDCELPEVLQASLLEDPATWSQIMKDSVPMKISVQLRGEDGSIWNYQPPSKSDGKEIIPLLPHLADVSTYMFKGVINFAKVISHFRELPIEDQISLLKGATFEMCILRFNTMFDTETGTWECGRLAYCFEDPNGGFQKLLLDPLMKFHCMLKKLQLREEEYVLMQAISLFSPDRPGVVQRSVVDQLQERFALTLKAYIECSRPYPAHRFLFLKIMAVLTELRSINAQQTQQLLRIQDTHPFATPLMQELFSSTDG
Sequence of Retinoic acid receptor RXR-alpha (Homo sapiens) (P19793 whole entry, looked up): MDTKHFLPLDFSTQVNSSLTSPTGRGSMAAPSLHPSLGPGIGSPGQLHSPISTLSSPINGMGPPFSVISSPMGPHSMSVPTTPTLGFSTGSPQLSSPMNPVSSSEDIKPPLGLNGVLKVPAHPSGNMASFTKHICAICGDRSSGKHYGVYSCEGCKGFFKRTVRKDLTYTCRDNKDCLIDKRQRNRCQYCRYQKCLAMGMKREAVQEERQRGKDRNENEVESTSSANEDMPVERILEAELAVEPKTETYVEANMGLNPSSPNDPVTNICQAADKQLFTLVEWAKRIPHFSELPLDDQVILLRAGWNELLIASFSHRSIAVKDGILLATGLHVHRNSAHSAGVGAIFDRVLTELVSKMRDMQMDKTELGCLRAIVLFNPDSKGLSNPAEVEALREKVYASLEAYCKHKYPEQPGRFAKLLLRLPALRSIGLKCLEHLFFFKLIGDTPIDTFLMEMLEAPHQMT
Sequence of Thyroid hormone receptor beta (Homo sapiens) (P10828 whole entry, looked up): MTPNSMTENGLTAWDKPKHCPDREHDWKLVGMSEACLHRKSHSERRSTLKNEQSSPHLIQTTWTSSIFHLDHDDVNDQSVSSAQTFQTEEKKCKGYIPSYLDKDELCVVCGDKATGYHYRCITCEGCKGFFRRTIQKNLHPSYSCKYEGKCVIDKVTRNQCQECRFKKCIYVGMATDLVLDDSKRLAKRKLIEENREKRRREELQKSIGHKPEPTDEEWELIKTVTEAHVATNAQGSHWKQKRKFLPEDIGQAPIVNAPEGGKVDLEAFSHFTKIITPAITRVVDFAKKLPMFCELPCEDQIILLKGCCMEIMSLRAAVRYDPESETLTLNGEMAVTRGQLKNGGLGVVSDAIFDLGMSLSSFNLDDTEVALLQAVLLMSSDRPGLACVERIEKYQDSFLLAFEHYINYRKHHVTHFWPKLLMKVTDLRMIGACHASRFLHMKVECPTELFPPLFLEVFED
Sequence of Glucocorticoid receptor (Homo sapiens) (P04150 whole entry, looked up): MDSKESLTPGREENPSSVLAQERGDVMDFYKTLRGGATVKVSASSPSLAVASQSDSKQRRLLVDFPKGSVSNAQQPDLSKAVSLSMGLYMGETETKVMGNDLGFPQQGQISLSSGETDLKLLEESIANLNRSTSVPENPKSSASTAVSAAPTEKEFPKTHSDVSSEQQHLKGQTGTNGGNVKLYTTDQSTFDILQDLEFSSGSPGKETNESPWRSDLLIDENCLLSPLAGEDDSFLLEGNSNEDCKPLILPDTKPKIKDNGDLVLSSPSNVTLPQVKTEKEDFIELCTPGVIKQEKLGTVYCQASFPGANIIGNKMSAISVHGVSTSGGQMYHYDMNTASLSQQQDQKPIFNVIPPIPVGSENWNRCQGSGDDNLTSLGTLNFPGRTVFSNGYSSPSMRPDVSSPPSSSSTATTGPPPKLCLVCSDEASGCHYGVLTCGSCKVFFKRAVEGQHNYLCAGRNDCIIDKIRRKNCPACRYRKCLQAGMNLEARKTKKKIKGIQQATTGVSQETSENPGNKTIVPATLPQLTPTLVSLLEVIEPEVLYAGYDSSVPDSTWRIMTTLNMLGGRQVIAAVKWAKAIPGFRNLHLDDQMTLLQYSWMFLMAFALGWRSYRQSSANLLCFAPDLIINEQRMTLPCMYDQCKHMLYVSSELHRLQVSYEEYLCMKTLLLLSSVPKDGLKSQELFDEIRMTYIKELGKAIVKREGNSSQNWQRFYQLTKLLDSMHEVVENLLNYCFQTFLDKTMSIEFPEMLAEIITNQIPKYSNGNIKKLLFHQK
Sequence of Peroxisome proliferator-activated receptor delta (Homo sapiens) (Q03181 whole entry, looked up): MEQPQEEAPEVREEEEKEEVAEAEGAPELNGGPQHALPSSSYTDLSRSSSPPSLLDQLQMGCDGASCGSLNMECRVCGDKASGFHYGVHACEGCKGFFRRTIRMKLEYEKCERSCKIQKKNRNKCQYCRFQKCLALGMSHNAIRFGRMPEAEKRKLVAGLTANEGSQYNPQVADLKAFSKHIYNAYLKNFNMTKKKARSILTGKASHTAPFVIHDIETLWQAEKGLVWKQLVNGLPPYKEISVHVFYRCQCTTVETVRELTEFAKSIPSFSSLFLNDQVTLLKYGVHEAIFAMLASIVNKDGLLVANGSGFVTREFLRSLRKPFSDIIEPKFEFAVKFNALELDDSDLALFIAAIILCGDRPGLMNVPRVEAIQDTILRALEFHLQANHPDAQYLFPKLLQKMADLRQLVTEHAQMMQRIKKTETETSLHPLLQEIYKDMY
Sequence of Peroxisome proliferator-activated receptor gamma (Homo sapiens) (P37231 whole entry, looked up): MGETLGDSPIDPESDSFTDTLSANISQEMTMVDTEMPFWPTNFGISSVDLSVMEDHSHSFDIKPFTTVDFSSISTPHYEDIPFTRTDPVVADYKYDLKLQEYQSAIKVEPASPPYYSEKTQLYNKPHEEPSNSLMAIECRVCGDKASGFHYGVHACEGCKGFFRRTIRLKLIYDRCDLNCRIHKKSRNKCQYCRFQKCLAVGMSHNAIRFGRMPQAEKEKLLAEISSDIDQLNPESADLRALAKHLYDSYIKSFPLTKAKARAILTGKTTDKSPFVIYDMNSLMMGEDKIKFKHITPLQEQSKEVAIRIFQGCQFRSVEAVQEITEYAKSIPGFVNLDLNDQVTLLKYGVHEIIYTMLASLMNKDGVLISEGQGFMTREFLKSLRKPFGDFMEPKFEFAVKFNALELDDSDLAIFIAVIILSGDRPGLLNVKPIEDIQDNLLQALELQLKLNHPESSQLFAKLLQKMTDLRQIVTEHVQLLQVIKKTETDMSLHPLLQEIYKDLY
Sequence of Vitamin D3 receptor (Homo sapiens) (P11473 whole entry, looked up): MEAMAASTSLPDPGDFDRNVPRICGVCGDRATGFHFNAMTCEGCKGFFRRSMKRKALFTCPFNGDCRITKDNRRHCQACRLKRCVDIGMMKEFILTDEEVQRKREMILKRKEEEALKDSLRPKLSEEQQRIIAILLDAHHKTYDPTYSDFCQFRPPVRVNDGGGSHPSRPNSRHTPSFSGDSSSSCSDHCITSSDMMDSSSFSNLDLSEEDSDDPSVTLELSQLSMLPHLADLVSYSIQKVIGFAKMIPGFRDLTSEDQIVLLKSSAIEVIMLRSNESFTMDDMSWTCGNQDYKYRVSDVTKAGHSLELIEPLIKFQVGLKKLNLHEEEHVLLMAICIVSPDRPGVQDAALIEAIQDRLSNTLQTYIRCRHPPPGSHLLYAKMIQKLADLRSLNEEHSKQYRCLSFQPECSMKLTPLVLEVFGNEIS
Sequence of Peroxisome proliferator-activated receptor alpha (Homo sapiens) (Q07869 whole entry, looked up): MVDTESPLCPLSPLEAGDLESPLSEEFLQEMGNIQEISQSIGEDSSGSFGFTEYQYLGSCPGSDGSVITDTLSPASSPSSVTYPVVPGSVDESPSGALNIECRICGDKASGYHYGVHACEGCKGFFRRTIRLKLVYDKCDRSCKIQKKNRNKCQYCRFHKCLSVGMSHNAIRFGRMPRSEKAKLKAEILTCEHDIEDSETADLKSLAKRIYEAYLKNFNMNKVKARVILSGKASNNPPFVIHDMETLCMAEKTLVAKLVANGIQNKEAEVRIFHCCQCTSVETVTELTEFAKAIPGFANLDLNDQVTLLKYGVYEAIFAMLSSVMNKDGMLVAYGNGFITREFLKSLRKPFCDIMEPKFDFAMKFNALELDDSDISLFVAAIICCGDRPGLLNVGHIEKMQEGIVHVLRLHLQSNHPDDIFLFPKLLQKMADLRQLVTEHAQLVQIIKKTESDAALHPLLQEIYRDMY

CN1COCN(Cc2cnc(Cl)s2)/C1=N\[N+](=O)[O-]
inactive: Potency [1] | outcome [2] | Potency [4] | Potency [5] | Potency [6] | outcome [7] | Potency [9] | max response [11] 2.74% | activity change % (negative = inhibition) [12] -19.4% | activation [13] -3.46% | activation [14] 0.219% | activation [15] -0.335% | max response [16] -1.32% | Potency [17] | max response [18] -21.4% | max response [19] -0.262% | Potency [20] | max response [21] -0.267% | outcome [22]
-27.5%: max response [8]
-4.43%: max response [10]
-72.6%: max response [3]

C#CC(C)(C)NC(=O)c1cc(Cl)cc(Cl)c1
inactive: activation [23] -9.44% | Potency [1] | outcome [2] | Potency [6] | outcome [7] | Potency [9] | Potency [24] | max response [11] -9.81% | activity change % (negative = inhibition) [12] 3.53% | activation [13] -3.76% | activation [14] -1.42% | activation [15] -1.14% | max response [16] 7.64% | Potency [17] | max response [18] 4.89% | max response [19] 5.07%
-7.53%: max response [8]
-11.2%: max response [10]

CC/C=C/CCCCCCCCCCOC(C)=O
inactive: outcome [2]

c1ccc2c(c1)oc1ccccc12
-9.11%: max response [10]
3.99%: max response [3]
-6.25%: max response [8]
inactive: activation [23] 0.193% | Potency [1] | outcome [2] | Potency [4] | Potency [6] | outcome [7] | Potency [9] | max response [11] 10.8% | activation [13] -2.47% | activation [14] -1.03% | max response [16] 0.628% | Potency [17] | max response [18] -12.3% | Potency [20] | max response [21] -0.589% | outcome [22]

CCOC(=O)C(C)OC(=O)c1cc(Oc2ccc(C(F)(F)F)cc2Cl)ccc1[N+](=O)[O-] (configuration not stated)
inactive: Potency [1] | Potency [4] | Potency [5] | Potency [24] | activity change % (negative = inhibition) [12] 11.5% | activation [13] 0.27% | activation [14] 0.301% | activation [15] 4.56% | Potency [17] | max response [18] -9.47% | Potency [20] | max response [21] 4.28%
active: Potency [16] 35.5 µM
34.5%: max response [3]

S=C([S-])NCCNC(=S)[S-].[Zn+2]
2.58%: max response [8]
inactive and 68.6 µM (active): Potency [17]
inactive: activation [23] 4.35% | Potency [6] | Potency [9] | max response [11] 15.4% and -59.9%
-2.08% and 15.4%: max response [10]
active: Potency [25] 21.7 µM and 27.3 µM

CCNc1nc(Cl)nc(NC(C)(C)C#N)n1
-4.23%: max response [8]
0.495%: max response [10]
32.2%: max response [3]
inactive: activation [23] -6.13% | Potency [1] | outcome [2] | Potency [4] | Potency [5] | Potency [26] | Potency [9] | Potency [24] | max response [11] -7.14% | activity change % (negative = inhibition) [12] -10.7% | activation [13] -4.15% | activation [15] 1.84% | max response [16] 0.299% | max response [18] -18.8% | max response [19] 4.63% | Potency [20] | max response [21] -0.0883%
